Of roughly 7,900 targets only a part is listed; those with a hit were picked by preference. About 0.6% of all pairs of compound and target were hits.
Experiments:
Assay in all cases: log2 fold change, soluble protein after heating vs DMSO (PISA); higher = thermal stabilisation; K562 cells, 10 uM, 30 min; active = over 0.2 and 3.5 SD of the protein, either way, in both replicates (recomputed)
[1] = compound: CC[C@@H]1C(=O)N(C)c2cnc(Nc3ccc(C(=O)NC4CCN(C)CC4)cc3OC)nc2N1C1CCCC1
How it was run: (§1)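 Soluble protein was quantified by TMTpro 16plex LC-MS/MS after channel sums were equalised. It was obtained as the supernatant after 21,000xg for 90 min from pooled aliquots of K562 cells (2×10^6 cells/mL, 10 μM compound, 30 min) heated for 3 min across 48°C-58°C and extracted in PBS with 0.5% NP-40 at 4°C. Thermal stability values are relative to control samples and come from duplicates. They are given as log2 fold changes.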

[2] = compound: CC[C@@H]1C(=O)N(C)c2cnc(Nc3ccc(C(=O)N[C@H]4CC[C@H](N5CCN(CC6CC6)CC5)CC4)cc3OC)nc2N1C(C)C [volasertib]
How it was run: as §1

[3] = compound: CC[C@H](C)N1C=C(C2=C(C=C(C=C21)C3=CN=C(C=C3)N4CCNCC4)C(=O)NCC5=C(C=C(NC5=O)C)C)C
How it was run: as §1

[4] = compound: CC[C@H](C)[C@@H](C(=O)N[C@@H]([C@@H](C)O)C(=O)N[C@@H](CC(C)C)C(=O)[C@]1(CO1)C)NC(=O)[C@H]([C@@H](C)CC)N(C)C(=O)C [epoxomicin]
How it was run: as §1

[5] = compound: CCn1c(C(=O)N(C2CC2)C2CC2)cc2c3c(ncn3C)c(Nc3cc(C)n(C)n3)nc21
How it was run: as §1

[6] = compound: CN(C)CC(=O)Nc1ccc2[nH]c(=O)c3ccccc3c2c1
How it was run: as §1

[7] = compound: CN(CCOC1=CC=C(C=C1)C[C@H]2C(=O)NC(=O)S2)C3=CC=CC=N3 (racemic) [rosiglitazone]
How it was run: as §1

[8] = compound: CN1C2=C(C3=C1C(=O)N(N=C3)CC4=CC(=CC=C4)N)SC(=C2)S(=O)C
How it was run: as §1

[9] = compound: CN1CCN(CCOc2cc(OC3CCOCC3)c3c(Nc4c(Cl)ccc5c4OCO5)ncnc3c2)CC1 [saracatinib]
How it was run: as §1

[10] = compound: CN1CCN(c2nc(C3=C(c4c[nH]c5ccccc45)C(=O)NC3=O)c3ccccc3n2)CC1 [sotrastaurin]
How it was run: as §1

[11] = compound: CN1CC[C@H](c2c(O)cc(O)c3c(=O)cc(-c4ccccc4Cl)oc23)[C@H](O)C1 [alvocidib]
How it was run: as §1

[12] = compound: CN1CCc2c(c3ccccc3n2Cc2ccc(C(=O)NO)cc2)C1 [Tubastatin A]
How it was run: as §1

[13] = compound: CNC(=O)C1=CC=CC=C1NC2=NC(=NC=C2Cl)NC3=C(C=C(C=C3)N4CCOCC4)OC
How it was run: as §1

[14] = compound: CNC(=O)c1ccc(Nc2ncc(C(F)(F)F)c(NCc3nccnc3N(C)S(C)(=O)=O)n2)cc1 [defactinib]
How it was run: as §1

[15] = compound: CNCc1ccc(-c2[nH]c3cc(F)cc4c3c2CCNC4=O)cc1 [rucaparib]
How it was run: as §1

[16] = compound: CNc1nc(-c2ccc3c(N)n[nH]c3c2)cc(N2C[C@@H](C(=O)NC3CCCCC3)CC[C@H]2C)n1
How it was run: as §1

[17] = compound: COC(=O)N[C@@H](C)CNc1nccc(-c2cn(C(C)C)nc2-c2cc(Cl)cc(NS(C)(=O)=O)c2F)n1 [encorafenib]
How it was run: as §1

[18] = compound: COC(=O)[C@H](CCSC)NC(=O)C1=C(C=C(C=C1)NC[C@H](CS)N)C2=CC=CC=C2
How it was run: as §1

[19] = compound: CCn1cc(-c2ccnc3[nH]c(-c4cccc(CN(C)C)c4)cc23)c(-c2ccc(NC(=O)N(C)C)cc2)n1
How it was run: as §1

[20] = compound: CN1CCC(CNc2ccc3ncc(-c4cccc(OC(F)(F)F)c4)n3n2)CC1
How it was run: as §1

Measured: log2 fold change

IFITM3 (UniProt Q01628)
inactive: [1] -0.004 | [2] 0.033 | [3] 0.023 | [4] -0.007 | [5] -0.124 | [6] 0.175 | [7] -0.096 | [8] -0.015 | [9] -0.022 | [10] 0.035 | [11] -0.011 | [12] 0.241 | [13] 0.044 | [14] -0.165 | [15] 0.093 | [16] 0.03 | [17] 0.1 | [18] 0.008

GAK (UniProt O14976)
Chain of UniProt O14976 (O14976 whole entry, looked up): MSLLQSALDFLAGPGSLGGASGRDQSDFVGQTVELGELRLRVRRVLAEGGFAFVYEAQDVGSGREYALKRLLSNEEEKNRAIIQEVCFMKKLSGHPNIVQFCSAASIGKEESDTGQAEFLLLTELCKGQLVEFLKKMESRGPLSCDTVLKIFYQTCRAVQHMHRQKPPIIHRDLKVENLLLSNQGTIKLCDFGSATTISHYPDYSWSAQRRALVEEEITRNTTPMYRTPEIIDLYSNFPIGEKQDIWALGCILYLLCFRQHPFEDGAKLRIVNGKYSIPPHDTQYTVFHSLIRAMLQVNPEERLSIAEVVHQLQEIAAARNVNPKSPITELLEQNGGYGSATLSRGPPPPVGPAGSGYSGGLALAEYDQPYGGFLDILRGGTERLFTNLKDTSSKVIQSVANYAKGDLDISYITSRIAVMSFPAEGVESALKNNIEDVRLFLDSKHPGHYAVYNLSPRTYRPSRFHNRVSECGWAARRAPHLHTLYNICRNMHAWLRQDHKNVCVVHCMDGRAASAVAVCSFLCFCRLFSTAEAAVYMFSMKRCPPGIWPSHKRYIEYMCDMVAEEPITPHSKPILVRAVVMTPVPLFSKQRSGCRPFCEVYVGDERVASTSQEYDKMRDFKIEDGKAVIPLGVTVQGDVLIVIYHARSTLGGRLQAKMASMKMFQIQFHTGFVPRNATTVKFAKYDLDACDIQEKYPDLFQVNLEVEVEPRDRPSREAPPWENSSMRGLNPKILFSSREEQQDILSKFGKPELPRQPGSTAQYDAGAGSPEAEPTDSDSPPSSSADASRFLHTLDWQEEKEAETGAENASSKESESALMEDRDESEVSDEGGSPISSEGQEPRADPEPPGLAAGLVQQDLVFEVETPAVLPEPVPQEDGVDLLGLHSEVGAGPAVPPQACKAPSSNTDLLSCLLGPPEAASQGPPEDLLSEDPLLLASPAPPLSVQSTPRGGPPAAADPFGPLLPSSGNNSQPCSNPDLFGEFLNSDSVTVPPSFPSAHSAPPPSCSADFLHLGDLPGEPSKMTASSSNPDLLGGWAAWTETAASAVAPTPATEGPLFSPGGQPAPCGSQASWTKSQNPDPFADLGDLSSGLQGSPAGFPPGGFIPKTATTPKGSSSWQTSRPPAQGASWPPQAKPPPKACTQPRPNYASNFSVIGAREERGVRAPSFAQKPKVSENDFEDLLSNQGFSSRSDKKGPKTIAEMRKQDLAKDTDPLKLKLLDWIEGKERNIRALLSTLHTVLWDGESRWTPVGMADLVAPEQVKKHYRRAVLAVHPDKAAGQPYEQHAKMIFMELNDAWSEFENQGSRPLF
inactive: [1] 0.673 | [2] 1.35 | [3] -0.401 | [4] -0.046 | [5] 0.096 | [19] 0.11 | [6] 0.382 | [8] -0.038 | [20] 0.95 | [9] 1.06 | [10] -0.066 | [11] 1.14 | [12] 0.011 | [13] 1.11 | [14] 0.658 | [15] 0.237 | [16] 0.402 | [17] -0.17 | [18] -0.266

FKBP4 (UniProt Q02790)
inactive: [1] -0.066 | [2] -0.136 | [3] 0.07 | [4] 0.033 | [5] -0.01 | [19] -0.051 | [6] 0.019 | [7] 0.042 | [8] -0.04 | [20] -0.119 | [9] -0.048 | [10] -0.022 | [11] -0.092 | [12] -0.009 | [13] 0.032 | [14] -0.055 | [15] 0.016 | [16] 0.05 | [17] 0.026 | [18] -0.036

GDE1 (UniProt Q9NZC3)
Chain of UniProt Q9NZC3 (Q9NZC3 whole entry, looked up): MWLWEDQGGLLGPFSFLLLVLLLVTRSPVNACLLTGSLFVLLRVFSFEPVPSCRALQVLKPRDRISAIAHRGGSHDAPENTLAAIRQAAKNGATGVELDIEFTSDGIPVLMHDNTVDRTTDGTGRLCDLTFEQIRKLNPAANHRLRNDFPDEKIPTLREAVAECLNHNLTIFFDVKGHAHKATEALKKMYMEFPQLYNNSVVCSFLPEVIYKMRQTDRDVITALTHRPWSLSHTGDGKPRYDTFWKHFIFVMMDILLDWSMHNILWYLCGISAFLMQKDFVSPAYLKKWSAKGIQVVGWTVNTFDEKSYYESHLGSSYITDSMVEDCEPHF
active: [12] -0.316
inactive: [1] 0.033 | [2] 0.053 | [3] -0.092 | [4] -0.046 | [5] 0.002 | [6] -0.049 | [7] -0.003 | [8] -0.016 | [9] 0.029 | [10] 0.051 | [11] -0.059 | [13] -0.003 | [14] -0.017 | [15] 0.009 | [16] 0.01 | [17] -0.017 | [18] 0.024

H1FX (UniProt Q92522)
inactive: [1] 0.166 | [2] 0.415 | [3] -0.003 | [4] -0.201 | [5] -0.026 | [19] 0.041 | [6] -0.115 | [7] -0.156 | [8] 0.287 | [20] 0.129 | [9] -0.054 | [10] -0.237 | [11] 0.381 | [12] 0.093 | [13] 0.041 | [14] 0.336 | [15] 0.219 | [16] 0.102 | [17] 0.121 | [18] 0.013

FHOD1 (UniProt Q9Y613)
Chain of UniProt Q9Y613 (Q9Y613 whole entry, looked up): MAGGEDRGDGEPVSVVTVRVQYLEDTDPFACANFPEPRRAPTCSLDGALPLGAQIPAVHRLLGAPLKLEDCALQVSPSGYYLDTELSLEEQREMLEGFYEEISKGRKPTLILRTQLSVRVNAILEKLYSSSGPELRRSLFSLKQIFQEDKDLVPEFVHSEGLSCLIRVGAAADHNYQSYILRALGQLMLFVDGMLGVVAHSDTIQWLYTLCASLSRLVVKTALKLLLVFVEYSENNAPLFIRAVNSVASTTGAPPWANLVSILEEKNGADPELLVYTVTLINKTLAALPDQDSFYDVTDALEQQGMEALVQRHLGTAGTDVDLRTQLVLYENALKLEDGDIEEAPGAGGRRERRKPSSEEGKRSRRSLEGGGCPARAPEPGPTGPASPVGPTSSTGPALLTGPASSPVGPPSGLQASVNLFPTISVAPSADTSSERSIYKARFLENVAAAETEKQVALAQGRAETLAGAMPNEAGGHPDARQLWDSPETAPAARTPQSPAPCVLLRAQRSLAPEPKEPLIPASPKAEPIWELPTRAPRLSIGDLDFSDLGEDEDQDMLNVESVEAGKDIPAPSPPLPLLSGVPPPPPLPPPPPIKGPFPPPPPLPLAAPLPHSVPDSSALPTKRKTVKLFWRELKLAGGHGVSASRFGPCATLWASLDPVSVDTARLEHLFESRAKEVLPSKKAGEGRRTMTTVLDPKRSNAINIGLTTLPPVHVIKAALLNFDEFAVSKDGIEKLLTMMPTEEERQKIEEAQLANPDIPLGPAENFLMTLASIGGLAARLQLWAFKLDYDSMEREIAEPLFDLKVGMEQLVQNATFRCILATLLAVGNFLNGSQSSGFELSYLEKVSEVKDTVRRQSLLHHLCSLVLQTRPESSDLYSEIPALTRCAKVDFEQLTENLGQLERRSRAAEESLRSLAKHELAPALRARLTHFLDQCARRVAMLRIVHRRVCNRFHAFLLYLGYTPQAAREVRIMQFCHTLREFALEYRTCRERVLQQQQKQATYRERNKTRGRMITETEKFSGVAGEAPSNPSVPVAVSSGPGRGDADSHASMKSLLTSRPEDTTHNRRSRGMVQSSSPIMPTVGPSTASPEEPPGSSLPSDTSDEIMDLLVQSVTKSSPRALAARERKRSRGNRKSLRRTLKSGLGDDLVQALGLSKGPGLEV
inactive: [1] 0.127 | [2] -0.055 | [3] 0.075 | [4] -0.171 | [5] -0.148 | [19] 0.093 | [6] -0.048 | [7] 0.039 | [8] 0.372 | [20] -0.022 | [9] -0.143 | [10] -0.112 | [11] 0.292 | [13] -0.027 | [14] -0.042 | [15] 0.442 | [16] 0.101 | [17] 0.187 | [18] 0.049

GNL1 (UniProt P36915)
inactive: [1] -0.095 | [3] 0.027 | [4] 0.008 | [5] -0.006 | [19] -0.1 | [6] 0.024 | [7] 0.01 | [8] -0.083 | [20] -0.053 | [9] 0.013 | [10] 0.013 | [11] -0.038 | [12] 0.018 | [13] 0.009 | [14] 0.023 | [15] -0.039 | [16] 0.016 | [17] 0.021 | [18] -0.011
active: [2] -0.229

HDAC7 isoform 5 (UniProt Q8WUI4)
inactive: [1] 0.051 | [2] 0.01 | [3] 0.007 | [4] 0.016 | [5] -0.031 | [19] -0.058 | [6] 0.059 | [7] 0.011 | [8] -0.053 | [20] -0.123 | [9] -0.04 | [10] -0.048 | [11] -0.185 | [13] -0.2 | [14] -0.011 | [15] -0.033 | [16] 0 | [17] -0.016 | [18] 0.012

H2AZ1 (UniProt P0C0S5)
Chain of UniProt P0C0S5 (P0C0S5 whole entry, looked up): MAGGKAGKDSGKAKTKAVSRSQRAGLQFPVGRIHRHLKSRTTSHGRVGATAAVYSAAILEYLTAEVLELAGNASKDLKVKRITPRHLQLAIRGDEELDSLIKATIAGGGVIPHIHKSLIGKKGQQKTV
inactive: [1] 0 | [2] 0.065 | [3] -0.084 | [4] -0.311 | [5] 0.054 | [19] 0.103 | [6] -0.071 | [7] -0.052 | [8] 0.435 | [20] 0.026 | [9] -0.082 | [10] 0.067 | [11] 0.093 | [12] -0.017 | [13] -0.102 | [14] 0.259 | [15] 0.396 | [16] -0.014 | [17] 0.107 | [18] 0.105

ICMT (UniProt O60725)
Chain of UniProt O60725 (O60725 whole entry, looked up): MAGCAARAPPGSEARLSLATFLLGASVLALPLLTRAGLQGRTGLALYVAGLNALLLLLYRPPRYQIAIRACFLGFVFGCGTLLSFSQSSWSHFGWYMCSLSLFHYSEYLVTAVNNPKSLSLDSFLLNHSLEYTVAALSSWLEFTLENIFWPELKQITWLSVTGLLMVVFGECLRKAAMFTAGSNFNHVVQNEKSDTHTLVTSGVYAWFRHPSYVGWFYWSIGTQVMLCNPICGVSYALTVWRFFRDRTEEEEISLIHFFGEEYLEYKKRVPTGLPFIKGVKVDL
inactive: [1] 0.202 | [2] 0.138 | [3] -0.027 | [4] -0.029 | [5] 0.073 | [6] 0.061 | [7] 0.033 | [8] -0.051 | [9] -0.105 | [10] 0.025 | [12] -0.065 | [13] 0.061 | [14] -0.034 | [15] 0.037 | [16] 0.235 | [17] -0.144 | [18] 0.062

HSD17B12 (UniProt Q53GQ0)
inactive: [1] -0.046 | [2] -0.183 | [3] 0 | [4] -0.013 | [5] -0.036 | [19] -0.104 | [6] 0.01 | [7] -0.016 | [8] -0.039 | [20] 0.037 | [9] -0.037 | [10] 0.151 | [11] -0.082 | [12] -0.007 | [13] 0.005 | [14] -0.024 | [15] -0.043 | [16] 0.038 | [17] 0.027 | [18] 0.013

FDFT1 (UniProt P37268)
inactive: [1] -0.067 | [2] -0.151 | [3] -0.01 | [4] 0.06 | [5] -0.017 | [19] -0.06 | [6] 0.003 | [7] -0.024 | [8] -0.059 | [20] 0.067 | [9] 0.071 | [11] -0.033 | [12] 0.012 | [13] -0.002 | [14] -0.02 | [15] 0.004 | [16] -0.072 | [17] -0.032 | [18] -0.028
active: [10] 0.604

GBF1 (UniProt Q92538)
Chain of UniProt Q92538 (Q92538 whole entry, looked up): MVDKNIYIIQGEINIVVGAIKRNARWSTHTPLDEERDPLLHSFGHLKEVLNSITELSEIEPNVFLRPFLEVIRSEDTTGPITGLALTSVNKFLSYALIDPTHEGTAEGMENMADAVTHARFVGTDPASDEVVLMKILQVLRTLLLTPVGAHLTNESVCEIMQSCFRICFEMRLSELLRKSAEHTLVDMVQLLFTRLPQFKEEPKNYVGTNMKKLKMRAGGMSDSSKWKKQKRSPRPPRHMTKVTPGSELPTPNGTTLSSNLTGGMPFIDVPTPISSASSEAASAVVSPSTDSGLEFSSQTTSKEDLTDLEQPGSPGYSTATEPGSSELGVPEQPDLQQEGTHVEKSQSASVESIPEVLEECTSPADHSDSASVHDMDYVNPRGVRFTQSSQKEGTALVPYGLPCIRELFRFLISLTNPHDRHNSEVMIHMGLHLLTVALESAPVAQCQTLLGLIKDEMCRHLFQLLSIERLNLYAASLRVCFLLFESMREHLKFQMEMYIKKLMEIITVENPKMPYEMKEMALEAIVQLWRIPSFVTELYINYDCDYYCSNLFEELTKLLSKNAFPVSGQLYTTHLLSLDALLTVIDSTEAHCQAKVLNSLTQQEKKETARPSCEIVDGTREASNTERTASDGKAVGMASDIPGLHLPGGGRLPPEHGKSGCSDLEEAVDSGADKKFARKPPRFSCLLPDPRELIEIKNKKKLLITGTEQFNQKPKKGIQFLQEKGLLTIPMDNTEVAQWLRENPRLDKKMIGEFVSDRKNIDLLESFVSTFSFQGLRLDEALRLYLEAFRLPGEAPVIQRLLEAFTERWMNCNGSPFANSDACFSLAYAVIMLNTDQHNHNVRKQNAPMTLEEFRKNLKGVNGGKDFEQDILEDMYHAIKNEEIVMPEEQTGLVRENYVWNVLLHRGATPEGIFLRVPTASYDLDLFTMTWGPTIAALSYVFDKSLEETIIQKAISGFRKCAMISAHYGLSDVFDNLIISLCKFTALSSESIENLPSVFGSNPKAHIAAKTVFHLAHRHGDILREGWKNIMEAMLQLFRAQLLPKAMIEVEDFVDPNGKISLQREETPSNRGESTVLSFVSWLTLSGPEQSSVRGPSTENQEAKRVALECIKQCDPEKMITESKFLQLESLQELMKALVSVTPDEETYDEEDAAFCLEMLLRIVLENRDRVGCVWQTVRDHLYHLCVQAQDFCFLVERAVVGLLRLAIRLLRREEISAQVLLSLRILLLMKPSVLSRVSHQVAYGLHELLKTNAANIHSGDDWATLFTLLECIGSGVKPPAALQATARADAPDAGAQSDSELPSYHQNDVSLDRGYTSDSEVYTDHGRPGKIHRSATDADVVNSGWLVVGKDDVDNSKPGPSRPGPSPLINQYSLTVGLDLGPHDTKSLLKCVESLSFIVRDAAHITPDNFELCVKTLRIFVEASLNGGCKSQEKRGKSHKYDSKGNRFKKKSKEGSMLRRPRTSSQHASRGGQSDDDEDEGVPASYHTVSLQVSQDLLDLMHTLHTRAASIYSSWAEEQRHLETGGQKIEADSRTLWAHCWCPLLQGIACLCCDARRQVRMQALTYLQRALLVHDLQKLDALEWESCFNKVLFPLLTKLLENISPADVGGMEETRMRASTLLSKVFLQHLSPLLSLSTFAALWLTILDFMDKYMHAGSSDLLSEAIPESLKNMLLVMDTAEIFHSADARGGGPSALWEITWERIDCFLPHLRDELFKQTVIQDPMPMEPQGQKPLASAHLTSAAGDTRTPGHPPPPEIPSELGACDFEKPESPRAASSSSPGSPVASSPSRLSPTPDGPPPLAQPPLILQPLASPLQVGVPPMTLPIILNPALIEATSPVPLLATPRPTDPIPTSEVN
active: [2] -0.474
inactive: [1] -0.086 | [3] 0.059 | [4] -0.007 | [5] -0.07 | [19] -0.013 | [6] 0.069 | [7] 0.081 | [8] 0.081 | [20] -0.212 | [9] -0.055 | [10] -0.103 | [11] -0.023 | [12] 0.034 | [13] -0.024 | [14] -0.031 | [15] 0.044 | [16] 0.059 | [17] 0.104 | [18] -0.015

GYG1 (UniProt P46976)
inactive: [1] 0.107 | [2] 0.338 | [3] 0 | [4] -0.104 | [5] 0.011 | [19] -0.045 | [6] 0.019 | [7] -0.045 | [8] 0.016 | [20] -0.011 | [9] -0.03 | [10] -0.425 | [11] -0.046 | [12] 0.033 | [13] 0.091 | [14] -0.042 | [15] 0.062 | [16] 0.038 | [17] 0.083 | [18] 0.013

HBQ1 (UniProt P09105)
inactive: [1] 0.01 | [2] -0.014 | [3] -0.005 | [5] 0.069 | [19] -0.064 | [6] 0.047 | [7] 0.021 | [8] -0.145 | [20] 0.063 | [9] -0.029 | [10] 0.007 | [11] -0.034 | [12] -0.011 | [13] -0.013 | [14] -0.009 | [15] -0.027 | [16] 0.008 | [17] -0.007 | [18] 0.028
active: [4] 0.375

GIGYF2 (UniProt Q6Y7W6)
active: [2] -0.52 | [20] -0.221
inactive: [1] -0.093 | [3] 0.02 | [4] 0 | [5] -0.046 | [19] -0.039 | [6] 0.032 | [7] 0.069 | [8] 0.021 | [9] -0.097 | [10] -0.111 | [11] -0.118 | [12] 0.023 | [13] 0.005 | [14] -0.04 | [15] 0.065 | [16] 0.016 | [17] -0.018 | [18] -0.022

Source: the supplement of paper PMC10849652
